In PubChem BioAssay (EPA / NIEHS):
Inconclusive results are not listed. Activity calls are given as the source filed them. How the source made its calls: active means hit-call score of the fitted dose curve at least 0.9, where 1 is the maximum; inconclusive means response in the unintended direction; inactive means score below 0.9.

What was measured:
[1] = TOX21_p53_BLA_p2_viability: Viability Assessment in the Tox21 HCT-116 p53 Agonism Beta-lactamase Assay, Phase 2 (AID 2283591);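 further: compound exposure lasted 16 h at 37 °C; actives lower the ATP signal meaning cytotoxicity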
How it was run: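 HCT116 p53-bla cells, 4000/well, dosed after 5 h plating (217-fold dilution of DMSO stocks) and incubated 16 h at 37C. Viability taken as cellular ATP by CellTiter-Glo luminescence after 30 min RT; signal loss marks cytotoxicity.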

[2] = TOX21_p53_BLA_p3_viability: Viability Assessment in the Tox21 HCT-116 p53 Agonism Beta-lactamase Assay, Phase 3 (AID 2283593);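 further: cells exposed to compound for 16 h before reading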
How it was run: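 HCT116 cells, 4000/well, dosed 5 h after plating by pin transfer (217-fold dilution from DMSO stock) and incubated 16 h at 37C, 5% CO2. Viability read as ATP luminescence with CellTiter-Glo after 30 min at room temperature.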

[3] = biological target: Cellular tumor antigen p53 (Homo sapiens) (UniProt P04637); assay: TOX21_p53_BLA_p3_ratio: Tox21 HCT-116 p53 Agonism Beta-lactamase Assay, Ratio, Phase 3 (AID 2283596)
How it was run: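 Cells were seeded at 4000/well, rested 5 h at 37C, then dosed with DMSO compound solutions (217-fold dilution) for 16 h. CCF4-AM substrate was loaded for 2 h at room temperature, and the 460/530 nm emission ratio was fitted for gain of signal versus DMSO.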

[4] = TOX21_p53_BLA_p4_viability: Viability Assessment in the Tox21 HCT-116 p53 Agonism Beta-lactamase Assay, Phase 4 (AID 2283597);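 further: hits lower the luminescence signal meaning cytotoxicity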
How it was run: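 4000 HCT116 cells per well; 5 h attachment; compounds from DMSO, 217-fold dilution; 16 h at 37C. Then CCF4-AM, 2 h RT, followed by CellTiter-Glo, 30 min RT, luminescence. Decrease = cytotoxicity.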

[5] = biological target: Cellular tumor antigen p53 (Homo sapiens) (UniProt P04637); assay: TOX21_p53_BLA_p5_ratio: Tox21 HCT-116 p53 Agonism Beta-lactamase Assay, Ratio, Phase 5 (AID 2283599)
How it was run: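 HCT-116 p53-bla cells (4000/well) plated 5 h, dosed with compound (217-fold DMSO dilution) for 16 h at 37 C; CCF4-AM substrate 2 h at room temperature. Activity is the 460/530 nm emission ratio (405 nm excitation), fitted in gain-of-signal direction versus DMSO.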

[6] = biological target: Cellular tumor antigen p53 (Homo sapiens) (UniProt P04637); assay: TOX21_p53_BLA_p4_ratio: Tox21 HCT-116 p53 Agonism Beta-lactamase Assay, Ratio, Phase 4 (AID 2283601)
How it was run: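 HCT-116 p53 beta-lactamase reporter cells (4000/well) preincubated 5 h, then compound (217-fold dilution of DMSO stock) for 16 h at 37C. CCF4-AM substrate added 2 h at room temperature; 460/530 nm emission ratio fitted upward versus DMSO.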

Measured: outcome

Sequence of Cellular tumor antigen p53 (Homo sapiens) (P04637 whole entry, looked up): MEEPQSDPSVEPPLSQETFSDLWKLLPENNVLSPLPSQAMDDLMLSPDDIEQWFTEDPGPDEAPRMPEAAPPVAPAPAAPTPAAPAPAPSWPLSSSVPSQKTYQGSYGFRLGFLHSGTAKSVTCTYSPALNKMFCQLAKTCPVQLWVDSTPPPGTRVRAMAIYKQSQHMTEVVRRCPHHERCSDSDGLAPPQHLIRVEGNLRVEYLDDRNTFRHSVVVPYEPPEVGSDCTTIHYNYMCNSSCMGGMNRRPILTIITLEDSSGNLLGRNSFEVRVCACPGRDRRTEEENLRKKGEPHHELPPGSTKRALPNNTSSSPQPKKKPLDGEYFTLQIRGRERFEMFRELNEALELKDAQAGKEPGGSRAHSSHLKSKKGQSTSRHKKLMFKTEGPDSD

CCCCCCCCCCCBr
inactive: all assays above
